Source: PubChem BioAssay (National Center for Advancing Translational Sciences (NCATS))
NPC1 prom act – activators of NPC1 promoter; Huh7 NPC1 promoter luciferase reporter, 24 h; AID 485313; Potency, µM (series often up to 9.22 µM), for the others: at the highest dose activation, actives largely listed as activators; actives 2.4% (n = 320,000); note: % of control where 0% means no effect; nearly all actives have a fitted effect of over 60% in size
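Luminescence read-out of NPC1 promoter-driven luciferase in stably transfected Huh7 cells; compounds delivered in DMSO and left 24 h at 37C, 5% CO2, qHTS titration format.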
FLuc counter – counter-screen for miR-21 project: firefly luciferase inhibitors or activators; P08659; purified FLuc, Km substrates, luminescence inhibition; Potency, µM (doses to about 57.5 µM), without a hit: at the highest dose activity change, negative = inhibition, actives largely listed as inhibitors; actives 6.9% (n = 360,000); AID 588342;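 note: plate controls were vehicle for no effect and reference inhibitor for full effect; nearly all actives have a fitted effect of over 55% in size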
Target sequence (P08659 whole entry, looked up): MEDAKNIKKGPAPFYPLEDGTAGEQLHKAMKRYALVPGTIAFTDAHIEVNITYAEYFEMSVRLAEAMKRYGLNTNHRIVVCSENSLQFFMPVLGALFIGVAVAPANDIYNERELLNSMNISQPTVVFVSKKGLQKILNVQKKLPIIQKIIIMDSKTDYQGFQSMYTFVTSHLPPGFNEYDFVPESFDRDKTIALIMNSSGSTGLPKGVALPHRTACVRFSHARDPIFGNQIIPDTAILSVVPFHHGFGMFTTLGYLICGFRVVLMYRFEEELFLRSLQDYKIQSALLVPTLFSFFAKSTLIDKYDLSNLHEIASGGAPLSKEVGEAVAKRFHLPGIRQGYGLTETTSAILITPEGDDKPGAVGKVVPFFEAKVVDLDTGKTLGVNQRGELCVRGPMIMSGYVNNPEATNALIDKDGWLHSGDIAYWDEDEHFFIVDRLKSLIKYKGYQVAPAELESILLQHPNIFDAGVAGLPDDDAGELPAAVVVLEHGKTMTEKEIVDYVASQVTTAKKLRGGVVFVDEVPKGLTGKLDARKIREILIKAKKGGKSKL
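Purified P. pyralis luciferase, 10 nM final, with Km-level 10 uM D-luciferin and 10 uM ATP in 50 mM Tris acetate pH 7.5, 10 mM Mg acetate, 0.01% Tween-20, 0.05% BSA; 6-point qHTS titration about 60 µM downward; luminescence read.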
SMN2 splice enh – enhancers of SMN2 splice variant expression. HEK293 SMN2-luciferase splicing reporter, luminescence, 30-36 h. Potency, µM (highest dose often 46.1 µM), for the others: at the top dose activity change, positive = activation, actives largely listed as activators. actives 2.8% (n = 210,000). AID 1458; note: % of control where 0% means no effect; nearly all actives have a fitted effect of over 55% in size
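HEK293 cells carry an SMN2 minigene-luciferase reporter in which exon 7 inclusion puts luciferase in frame. Cells were seeded at 2000 cells/well, attached for 10-12 hours, then exposed to compounds for 30-36 hours at 37C before ONE-Glo luminescence.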
Rab9 prom act – Rab9 promoter activation; AID 485297; Potency, µM (doses to about 9.22 µM), for inactives: at the top dose activation, negative = inhibition, most hits filed as activators; actives 2.8% (n = 320,000); Huh7 Rab9 promoter-luciferase reporter, luminescence, 24 h; note: % of control where 0% means no effect; nearly all actives have a fitted effect of over 60% in size
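Promoter activation is measured as luciferase luminescence in Huh7 cells stably transfected with a Rab9 promoter–luciferase construct, following 24 h compound exposure at 37 °C and 10 min reagent incubation at ambient temperature.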
ELG1 genotoxic – inducers of genotoxicity in HEK293T ELG1-luciferase cells | actives 1.3% (n = 330,000) | AID 504466 | HEK293T ELG1-luciferase reporter, luminescence, 16 h | Potency, µM (titrated, usually from 46 µM), inactives show at the top dose activity change, positive = activation, actives largely listed as activators; note: % of control where 0% means no effect; nearly all actives have a fitted effect of over 60% in size
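Genotoxic stress is detected as increased luminescence from luciferase-tagged ELG1 in HEK293T cells, measured with ONE-Glo after a 16 hr treatment at 37 °C.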
Luc counter – counter-screen: inhibitors of Kinase-Glo firefly luciferase; Kinase-Glo luciferase, ATP luminescence, 8 min; Potency, µM (highest dose often 38.3 µM), for inactives: at the top dose activity change, negative = inhibition, usual class: inhibitors; actives 0.28% (n = 200,000); Q27757; note: % is set by controls: 0 for no effect and ±100 for the full control effect; nearly all actives have a fitted effect of over 60% in size
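Recombinant Kinase-Glo luciferase, 10 uM ATP (linear range), luciferin; imidazole pH 7.2 / KCl / MgCl2 / Tween / BSA buffer; 8 min RT; luminescence.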
An asterisk follows results filed as active. The list is not random: actives were taken first. Their share in the collection is about 7.4%. Calls come from the whole dose curve; as a rule, active = well fitted curve in the direction sought with a large enough effect; inconclusive = small, poorly fitted or top-dose-only effect, or another doubt; inactive = no such curve, though single readings can be large; an effect the other way counts as inactive or inconclusive. Potency is the fitted concentration of half-maximal effect.

What do the screens show for `O=C(COC(=O)Cc1ccccc1F)Nc1cc(S(=O)(=O)N2CCOCC2)ccc1N1CCCC1`?
NPC1 prom act: 0%; FLuc counter: 2%; SMN2 splice enh: 9%; Rab9 prom act: -4%; ELG1 genotoxic: 3%; Luc counter: 10%

How did CCOC(=O)C1CCCN(C(=O)CCc2nnc(-c3ccc(C(C)=O)s3)o2)C1 (stereo not drawn) do in these assays?
NPC1 prom act: 2.5µM*; FLuc counter: 11µM*; Rab9 prom act: 0.79µM*; ELG1 genotoxic: 18µM*

What do the screens show for `CC(C)(C)c1ccc(C(=O)NCc2ccc(Cl)cc2)cc1`?
NPC1 prom act: 24%; FLuc counter: -3%; SMN2 splice enh: -7%; Rab9 prom act: 18%; ELG1 genotoxic: -1%; Luc counter: -1%

What do the screens show for `CCc1ccc(NC(=O)CSc2nc(N)c(NC(=O)c3ccc(F)c(F)c3)c(=O)[nH]2)cc1`?
NPC1 prom act: -4%; FLuc counter: 2%; Rab9 prom act: 6%; ELG1 genotoxic: 2%

What do the screens show for `Brc1c(-c2ccc3c(c2)OCO3)nc2ncccn12`?
NPC1 prom act: 16%; FLuc counter: 24µM*; Rab9 prom act: inconclusive; ELG1 genotoxic: inconclusive; Luc counter: -12%

Results for Cc1c(Nc2nc(-c3cccc([N+](=O)[O-])c3)cs2)c(=O)n(-c2ccccc2)n1C ?
NPC1 prom act: 1%; FLuc counter: -4%; Rab9 prom act: -12%; ELG1 genotoxic: 1%; Luc counter: -1%

How did COC(=O)c1ccccc1NC(=O)CSc1ccc(C)cc1 do in these assays?
NPC1 prom act: -2%; FLuc counter: -14%; SMN2 splice enh: 4%; Rab9 prom act: 7%; ELG1 genotoxic: 1%; Luc counter: 0%

Results for COc1ccc(/C=C2\SC(=S)N(CCC(=O)N3CCCCC3CCO)C2=O)cc1 (stereo not drawn) ?
NPC1 prom act: -1%; FLuc counter: inconclusive; Rab9 prom act: -6%; ELG1 genotoxic: -9%

Results for O=C(Nc1ccccc1)NC1CCCCNC1=O (stereo not drawn) ?
NPC1 prom act: 3%; FLuc counter: -10%; Rab9 prom act: 2%; ELG1 genotoxic: 1%

What do the screens show for `CC(CNC(=O)c1cccs1)c1ccc([N+](=O)[O-])cc1` (stereo not drawn)?
NPC1 prom act: -3%; FLuc counter: -3%; Rab9 prom act: -2%; ELG1 genotoxic: -2%; Luc counter: 1%

Results for COc1ccc2oc(=O)c(/C(C)=N/Nc3ccccc3)cc2c1 ?
NPC1 prom act: -1%; FLuc counter: 24µM*; SMN2 splice enh: -26%; Rab9 prom act: -7%; ELG1 genotoxic: -1%; Luc counter: 1%

What do the screens show for `O=C(CCN1C(=O)/C(=C\C=C\c2ccccc2)SC1=S)Nc1cccc(C(=O)O)c1`?
NPC1 prom act: 3.2µM*; FLuc counter: 0.95µM*; Rab9 prom act: inconclusive; ELG1 genotoxic: inconclusive

Results for O=C(NC(=S)NC(CO)Cc1ccccc1)c1ccc(F)cc1 (stereo not drawn) ?
NPC1 prom act: 1.3µM*; FLuc counter: 0%; Rab9 prom act: 4µM*; ELG1 genotoxic: inconclusive

How did CN(C)C(=O)COc1ccc2cc(-c3ccccc3)c(=O)oc2c1 do in these assays?
NPC1 prom act: 4µM*; FLuc counter: inconclusive; SMN2 splice enh: 18µM*; Rab9 prom act: 2µM*; ELG1 genotoxic: inconclusive; Luc counter: -3%

What do the screens show for `O=C(COC(=O)c1ccc(F)cc1F)Nc1cc(S(=O)(=O)N2CCOCC2)ccc1Cl`?
NPC1 prom act: -1%; FLuc counter: 0%; Rab9 prom act: 8%; ELG1 genotoxic: 3%

What do the screens show for `C/C(=N\NC(=O)c1ccncc1)C12CC3CC(CC(C3)C1)C2`?
NPC1 prom act: 2%; FLuc counter: -3%; SMN2 splice enh: -3%; Rab9 prom act: 0%; ELG1 genotoxic: -1%; Luc counter: -2%

How did COc1ccc(NC(=O)C(Cc2ccccc2)NS(=O)(=O)c2ccc3c(c2)CCN3C(C)=O)cc1 (stereo not drawn) do in these assays?
FLuc counter: -1%; SMN2 splice enh: -29%

What do the screens show for `C=CCn1c(=O)c(C(=O)Nc2ccccc2S(N)(=O)=O)c(O)c2ccccc21`?
NPC1 prom act: 2.5µM*; FLuc counter: inconclusive; Rab9 prom act: 3.2µM*; ELG1 genotoxic: inconclusive; Luc counter: -1%

What do the screens show for `CC(=O)C(c1ccccc1)C(c1ccccc1)C(C)[N+](=O)[O-]` (stereo not drawn)?
NPC1 prom act: -4%; FLuc counter: 4%; Rab9 prom act: 0%; ELG1 genotoxic: -9%
